Assay results from PubChem BioAssay AID651947 (Broad Institute, 2012).
Results with a measured potency or affinity are listed apart. Results filed as inconclusive are left out. The source made the active and inactive calls.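 How the source made its calls: active means luminescence drop in HepG2 cells whose fitted half-effect dose is at most twice the top valid dose; inconclusive means flat curve with 30 to 70% signal loss, or unreliable fit; inactive means the rest.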

Experiment: HepG2 hepatoma cell viability loss – plate reader, dry powder, cytotoxicity control, dose response (AID 651947)
Conditions: ATP luminescence (CellTiter-Glo), 48 h, hits give low values; at 26 µM unless noted

Row | Structure (SMILES) | max activity
1 | FC(F)(F)c1ccc(-c2nnc(SCc3ccccc3)o2)cc1 | 17.4% [at 3 µM] (inactive)
2 | CC1(O)CN(CCSc2nnc(-c3ccccc3)o2)C1 | -33.4% [at 0.195 µM] (inactive)
3 | COCCSc1nnc(-c2ccccc2)o1 | 27.8% [at 0.195 µM] (inactive)
4 | c1ccc(-c2nnc(SCc3cccnc3)o2)cc1 | 17.3% (inactive)
5 | CSc1nnc(-c2ccccc2)o1 | -44.9% [at 60 µM] (inactive)
6 | Fc1ccc(-c2nnc(SCc3cn(Cc4ccccc4)nn3)o2)cc1 | 22.1% [at 3 µM] (inactive)
7 | c1ccc(CSc2nnc(-c3cccnc3)o2)nc1 | -43.9% (inactive)
8 | COc1ccc(-c2nnc(SCc3ccccc3)o2)cc1 | -23.7% [at 6 µM] (inactive)
9 | c1ccc(-c2nnc(SCC3CC3)o2)cc1 | 18.8% [at 0.38 µM] (inactive)
10 | c1ccc(-c2nnc(SC3CCCCC3)o2)cc1 | -38.4% (inactive)
11 | c1ccc(CSc2nnc(-c3ccncc3)o2)cc1 | -43.6% [at 0.38 µM] (inactive)
12 | O=S(=O)(Cc1ccccc1)c1nnc(-c2ccccc2)o1 | -24.8% (inactive)
13 | c1ccc(CSc2nnc(-c3cnco3)o2)cc1 | -31.7% [at 12 µM] (inactive)
14 | FC(F)(F)c1cccc(CSc2nnc(-c3ccccc3)o2)c1 | -34.6% [at 1.6 µM] (inactive)
15 | Clc1ccccc1-c1nnc(SCc2ccccc2)o1 | -37.6% [at 6 µM] (inactive)
16 | c1ccc(CSc2nnc(-c3cc4ccccc4o3)o2)cc1 | 34.2% [at 6 µM] (inactive)
17 | c1ccc(CSc2nnc(-c3cccs3)o2)cc1 | -27.2% [at 12 µM] (inactive)
18 | c1ccc(CSc2nnc(-c3ccc(-c4ccccc4)cc3)o2)cc1 | 15.5% (inactive)

Row | Structure (SMILES) | max activity
19 | N#Cc1ccc(-c2nnc(SCc3ccccc3)o2)cc1 | 15.9% [at 1.6 µM] (inactive)
20 | FC(F)(F)Oc1cccc(-c2nnc(SCc3ccccc3)o2)c1 | -17.6% [at 0.195 µM] (inactive)
21 | Fc1ccc(-c2nnc(SCc3ccccn3)o2)cc1 | -30.7% [at 1.6 µM] (inactive)
22 | Cc1ccc(CSc2nnc(-c3ccccc3)o2)cc1 | 15.4% [at 3 µM] (inactive)
23 | c1ccc(-c2nnc(SCc3ccccn3)o2)cc1 | 18.8% (inactive)
24 | c1ccc(CNCCSc2nnc(-c3ccccc3)o2)cc1 | -50.5% [at 1.6 µM] (inactive)
25 | [O-][n+]1ccccc1CSc1nnc(-c2ccccc2)o1 | -47.8% [at 1.6 µM] (inactive)
26 | c1ccc(CSc2nnc(-c3ccco3)o2)cc1 | -42.4% [at 6 µM] (inactive)
27 | FC(F)(F)c1cccc(-c2nnc(SCc3ccccc3)o2)c1 | 20.7% [at 12 µM] (inactive)
28 | COc1cccc(-c2nnc(SCc3ccccc3)o2)c1 | 22.1% [at 12 µM] (inactive)
29 | c1ccc(-c2ccc(CSc3nnc(-c4ccccc4)o3)cc2)cc1 | -30.5% [at 0.38 µM] (inactive)
30 | FC(F)(F)CNCCSc1nnc(-c2ccccc2)o1 | -10% [at 12 µM] (inactive)
31 | O=S(Cc1ccccc1)c1nnc(-c2ccccc2)o1 (stereo not given) | -53.1% (inactive)
32 | c1ccc(Cn2cc(CSc3nnc(-c4ccccc4)o3)nn2)cc1 | -41.8% (inactive)
33 | c1ccc(CSc2nnc(-c3ccncc3)o2)nc1 | -29.6% [at 6 µM] (inactive)
34 | CN(Cc1ccccc1)c1nnc(-c2ccccc2)o1 | -28.2% (inactive)
35 | Brc1ccc(CSc2nnc(-c3ccccc3)o2)cc1 | 32.4% [at 6 µM] (inactive)
